# Where “and” joins values, the source holds several entries; their conditions need not be identical. Equal values may be shown once. Results filed as inconclusive are left out. Calls of active or inactive are those of the source. Unless noted, the rule behind the calls is not given here.
# How the values were obtained:
# [1] = liver-stage malaria parasite growth inhibition, primary screen, cell-based, HepG2, luciferase luminescence, HepG2 viability (AID 624349; in the data active = parasite load remaining mostly below about 12%, no sharp cut-off; inactive = mostly above about 10%;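 note: 100% = mean of DMSO negative control wells on the same plate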); settings: P. berghei liver stage in HepG2, luciferase luminescence, concentration not given here; parasite load remaining: stronger effect = lower value; viability: measured here: HepG2 viability without parasites
# [2] = target: 6-phosphogluconate dehydrogenase, decarboxylating (Homo sapiens) (UniProt P52209); experiment: 6PGD enzyme inhibitors, primary screen, biochemical, human, recombinant enzyme, NADPH absorbance (AID 1159550;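 active = at least 20% inhibition of 6-phosphogluconate dehydrogenase activity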); settings: recombinant 6PGD, NADPH absorbance 341 nm; at 10 µM; stronger effect = higher value
# [3] = differential killing of epithelial or mesenchymal cells, primary screen, imaging, PC-3E GFP, TEM4-18 mCherry, co-culture (AID 1345086;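 active = compounds killing one labelled cell type while sparing the other, by normalised counts and ratio limits, not self-fluorescent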;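 note: cells exposed to compound for 72 h before imaging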;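 for red/green cell ratio (normalised): normalised mesenchymal count divided by normalised epithelial count so high means epithelial killing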); settings: imaging cell counts, at 1 µM
# [4] = sensitizers of A549 cells to miR-34 induction, primary screen, imaging, A549 dox-inducible miR-34, nuclei and caspase counts (AID 1347080;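 active = compounds whose cell count with miR-34 switched on is under 0.7 times the count with it off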); settings: A549 miR-34 inducible, Hoechst nuclei count, 48 h
# [5] = target: NAD(+) hydrolase SARM1 (Homo sapiens) (UniProt Q6SZW1); experiment: SARM1 TIR NADase inhibitors, cell lysate, NAD-Glo luminescence (AID 1508614;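 active = compound whose remaining NAD level is above about 45 nM, limit read from the data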;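 note: higher remaining NAD means stronger inhibition of SARM1 NADase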); settings: SAM-TIR HEK293T lysate NADase, at 1 µM, stronger effect = higher value
# [6] = system: Aerobactin synthetase IucA (Klebsiella pneumoniae hvKP1); experiment: Biochemical IucA enzyme inhibition primary screen of the Spectrum library (AID 1346200); settings: malachite green pyrophosphate, A620, at 8 µM, stronger effect = lower value;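 note: 100% = wells without compound and 0% = wells lacking enzyme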
# [7] = target: Mitogen-activated protein kinase 7 (Homo sapiens) (UniProt Q13164); experiment: ERK5 transactivation activators in reporter cells, primary screen, cell-based, HTS (AID 1508626;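 active = luciferase signal above three times the same-plate solvent-only control wells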;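 note: luciferase driven by Gal4-ERK5 fusion binding five Gal4 sites before minimal TATA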); settings: HeLa Gal4-ERK5 transactivation, 18 h, at 5 µM, stronger effect = higher value
# [8] = target: ATP-dependent translocase ABCB1 (Homo sapiens) (UniProt P08183); experiment: MDR1 (ABCB1) efflux transporter inhibition, cell-based (AID 377; in the data active = fluorescence slope change above about 50%); settings: MDR1-expressing cells, fluorescent substrate accumulation slope; stronger effect = higher value; concentration not given here
# [9] = hESC survival regulators, cell-based (AID 493140); settings: human embryonic stem cell survival screen; stronger effect = higher value;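 note: cells exposed to compounds for four days before counting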
# [10] = survival rescue of mitochondrial mutant cells in low glucose, primary screen, MELAS cybrids, Rieske KO mouse fibroblasts, CellTiter-Glo (AID 1508586;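 active = mean z-score across replicates of 1.96 or higher in either the MELAS or the Rieske mutant cell line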;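 note: z relative to plate mean and SD of compound and empty wells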)
# [11] = system: Aerobactin synthetase IucA (Klebsiella pneumoniae, hypervirulent); experiment: IucA enzyme inhibition, biochemical, LOPAC library, absorbance readout (AID 1346212); settings: IucA enzyme assay, absorbance (OD) readout; stronger effect = lower value;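 tested at 8 µM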;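 note: 100% = no compound wells and 0% = no enzyme wells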
# [12] = viability rescue of complex I mutant cybrids, primary screen, cell-based, galactose medium, ATP luminescence (AID 1645843;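 active = z-score of at least 1.8 in each of two replicates, scored against plate mean and spread of sample wells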;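 note: positive z means more ATP and so rescue of galactose-driven cybrid death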); settings: complex I mutant cybrid cells, 72 h, stronger effect = higher value
# [13] = system: Hepatitis C virus NS3 helicase; experiment: HCV NS3 helicase inhibitors, primary screen, biochemical, fluorescence polarization, LOPAC1280 library (AID 687035; in the data active = inhibition above about 37%); settings: Purified HCV NS3 helicase, Cy5-dT15 ssDNA binding fluorescence polarization; stronger effect = higher value; concentration not given here
# [14] = Cy5 fluorescence quenching or enhancement artefacts, artefact control for HCV NS3 helicase inhibitor project, biochemical, LOPAC1280 (AID 687037); settings: Cy5-DNA-NS3h complex fluorescence interference counterscreen
# [15] = phospholipid biosynthesis inhibitors in animal cells, primary screen, cell-based, LOPAC library, screen 4 (AID 1347384); settings: phospholipid biosynthesis inhibition screen, at 10 µM
# [16] = Cy5 fluorescence interference with SSB-bound oligo, artefact control for HCV NS3 helicase inhibitor project, biochemical, NIH Clinical Collection, E. coli SSB (AID 743268)
# [17] = system: Hepatitis C virus NS3 helicase; experiment: HCV NS3 helicase inhibitors, primary screen, biochemical, fluorescence polarization, NIH Clinical Collection (AID 743270); settings: NS3 helicase binding to Cy5-dT15 DNA, stronger effect = higher value, concentration not given here
# [18] = target: Single-stranded DNA-binding protein (Escherichia coli (strain K12)) (UniProt P0AGE0); experiment: E. coli SSB displacement from DNA, counter-screen for HCV NS3 helicase inhibitor project, biochemical, fluorescence polarization, NIH Clinical Collection (AID 743271; in the data active = inhibition above about 28%); settings: stronger effect = higher value, concentration not given here
# [19] = fluorescence interference in NS3h assay format, artefact control for HCV NS3 helicase inhibitor project, biochemical, NIH Clinical Collection (AID 743272); settings: fluorescence interference counterscreen, stronger effect = lower value;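 note: HCV NS3 helicase with a Cy5 labelled single stranded DNA probe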
# [20] = growth inhibition of DIPG glioma cells, dose response, cell-based, SU-DIPG-XIII, MIPE4.0, CellTiter-Glo, qHTS (AID 1347061; cut-off not given, nearly all actives have AC50 up to about 37 µM;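 note: cells exposed to compound for 48 hours before readout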); settings: SU-DIPG-XIII viability, CellTiter-Glo ATP luminescence
# [21] = growth inhibition of DIPG glioma cells, dose response, cell-based, JHH-DIPG-1, MIPE4.0, CellTiter-Glo, qHTS (AID 1347062; cut-off not given, nearly all actives have AC50 up to about 27 µM); settings: JHH-DIPG-1 viability, CellTiter-Glo ATP luminescence
# [22] = growth inhibition of DIPG glioma cells, dose response, cell-based, SU-DIPG-IV, MIPE4.0, CellTiter-Glo, qHTS (AID 1347063; cut-off not given, nearly all actives have AC50 up to about 30 µM;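 note: compound exposure lasted 48 hours before the viability readout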); settings: SU-DIPG-IV viability, CellTiter-Glo ATP luminescence
# [23] = SU-DIPG-VI glioma cell viability, MIPE4.0 library, CellTiter-Glo luminescence, qHTS (AID 1347066; cut-off not given, nearly all actives have AC50 up to about 30 µM;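 note: cells exposed to compound for 48 hours before readout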); settings: CellTiter-Glo ATP luminescence
# [24] = growth inhibition of DIPG glioma cells, dose response, cell-based, SU-DIPG-XVII, MIPE5.0, CellTiter-Glo, qHTS (AID 1347060; cut-off not given, nearly all actives have AC50 up to about 26 µM); settings: SU-DIPG-XVII viability, CellTiter-Glo ATP luminescence
# [25] = growth inhibition of DIPG glioma cells, dose response, cell-based, SU-DIPG-XIII, MIPE5.0, CellTiter-Glo, qHTS (AID 1347064; cut-off not given, nearly all actives have AC50 up to about 23 µM); settings: SU-DIPG-XIII viability, CellTiter-Glo ATP luminescence
# [26] = viability loss in pontine glioma line – cell-based, SU-DIPG-XXV, MIPE5.0, CellTiter-Glo, qHTS, dose response (AID 1347065; cut-off not given, nearly all actives have AC50 up to about 26 µM;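 note: cells exposed to compound for 48 hours before ATP readout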); settings: CellTiter-Glo ATP luminescence
# [27] = JHH-DIPG-1 glioma cell viability, MIPE5.0 library, CellTiter-Glo luminescence, qHTS (AID 1347067; cut-off not given, nearly all actives have AC50 up to about 26 µM;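 note: cells exposed to compound for 48 hours before readout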); settings: JHH-DIPG-1 glioma viability, CellTiter-Glo ATP luminescence
# [28] = SU-DIPG-XXV glioma cell viability, MIPE5.0 library, qHTS (AID 1347068; cut-off not given, nearly all actives have IC50 up to about 30 µM)
# [29] = modifiers of HSF1 nuclear foci, imaging, Selleck Cancer Library (AID 1347162; in the data active = plate-normalised HSF1 focus index below about 0.46); settings: human cells, at 10 µM; SSMD: measured here: HSF1 foci SSMD mean; cell count: measured here: cell number; plate-normalised HSF1 focus index: stronger effect = lower value
# [30] = measured here: relative caspase fold change +Dox/-Dox
# [31] = measured here: total cells with miR-34 induction, stronger effect = lower value
# [32] = measured here: total cells without miR-34 induction
# [33] = MELAS cybrid survival, CellTiter-Glo 48 h, stronger effect = higher value
# [34] = Rieske KO mouse fibroblast survival, CellTiter-Glo 72 h
# Chain of NAD(+) hydrolase SARM1 (Homo sapiens) (Q6SZW1 whole entry, looked up): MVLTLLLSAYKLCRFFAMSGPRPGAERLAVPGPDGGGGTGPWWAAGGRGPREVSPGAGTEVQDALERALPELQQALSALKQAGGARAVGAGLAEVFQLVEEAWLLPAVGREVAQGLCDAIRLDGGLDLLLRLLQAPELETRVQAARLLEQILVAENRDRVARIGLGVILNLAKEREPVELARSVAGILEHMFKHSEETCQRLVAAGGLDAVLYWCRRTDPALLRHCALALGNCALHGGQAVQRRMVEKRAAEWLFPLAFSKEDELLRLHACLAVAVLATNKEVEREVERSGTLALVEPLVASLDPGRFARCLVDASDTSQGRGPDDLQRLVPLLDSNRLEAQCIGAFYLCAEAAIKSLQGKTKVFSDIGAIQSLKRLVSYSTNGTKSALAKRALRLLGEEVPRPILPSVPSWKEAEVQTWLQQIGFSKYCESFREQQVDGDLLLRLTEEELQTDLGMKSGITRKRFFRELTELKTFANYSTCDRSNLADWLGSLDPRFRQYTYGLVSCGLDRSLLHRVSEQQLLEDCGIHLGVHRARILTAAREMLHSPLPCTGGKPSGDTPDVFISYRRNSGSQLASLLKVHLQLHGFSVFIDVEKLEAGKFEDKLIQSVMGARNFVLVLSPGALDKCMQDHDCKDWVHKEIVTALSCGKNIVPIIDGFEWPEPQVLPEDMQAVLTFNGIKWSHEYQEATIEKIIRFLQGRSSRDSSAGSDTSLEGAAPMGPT
# Chain of 6-phosphogluconate dehydrogenase, decarboxylating (Homo sapiens) (P52209 whole entry, looked up): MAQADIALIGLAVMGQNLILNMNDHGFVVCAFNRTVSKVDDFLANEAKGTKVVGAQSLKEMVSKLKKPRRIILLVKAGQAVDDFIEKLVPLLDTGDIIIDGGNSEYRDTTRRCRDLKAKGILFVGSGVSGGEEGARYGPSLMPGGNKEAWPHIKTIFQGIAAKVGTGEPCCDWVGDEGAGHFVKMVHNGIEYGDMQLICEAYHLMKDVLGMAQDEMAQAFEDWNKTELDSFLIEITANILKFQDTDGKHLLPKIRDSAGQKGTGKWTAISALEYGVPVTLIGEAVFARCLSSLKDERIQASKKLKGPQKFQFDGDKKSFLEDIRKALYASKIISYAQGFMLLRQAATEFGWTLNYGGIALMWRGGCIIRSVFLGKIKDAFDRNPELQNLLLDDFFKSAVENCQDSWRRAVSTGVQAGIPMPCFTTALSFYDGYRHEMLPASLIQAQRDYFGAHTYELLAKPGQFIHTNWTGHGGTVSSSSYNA
# Chain of Mitogen-activated protein kinase 7 (Homo sapiens) (Q13164 whole entry, looked up, the tested form may be a part): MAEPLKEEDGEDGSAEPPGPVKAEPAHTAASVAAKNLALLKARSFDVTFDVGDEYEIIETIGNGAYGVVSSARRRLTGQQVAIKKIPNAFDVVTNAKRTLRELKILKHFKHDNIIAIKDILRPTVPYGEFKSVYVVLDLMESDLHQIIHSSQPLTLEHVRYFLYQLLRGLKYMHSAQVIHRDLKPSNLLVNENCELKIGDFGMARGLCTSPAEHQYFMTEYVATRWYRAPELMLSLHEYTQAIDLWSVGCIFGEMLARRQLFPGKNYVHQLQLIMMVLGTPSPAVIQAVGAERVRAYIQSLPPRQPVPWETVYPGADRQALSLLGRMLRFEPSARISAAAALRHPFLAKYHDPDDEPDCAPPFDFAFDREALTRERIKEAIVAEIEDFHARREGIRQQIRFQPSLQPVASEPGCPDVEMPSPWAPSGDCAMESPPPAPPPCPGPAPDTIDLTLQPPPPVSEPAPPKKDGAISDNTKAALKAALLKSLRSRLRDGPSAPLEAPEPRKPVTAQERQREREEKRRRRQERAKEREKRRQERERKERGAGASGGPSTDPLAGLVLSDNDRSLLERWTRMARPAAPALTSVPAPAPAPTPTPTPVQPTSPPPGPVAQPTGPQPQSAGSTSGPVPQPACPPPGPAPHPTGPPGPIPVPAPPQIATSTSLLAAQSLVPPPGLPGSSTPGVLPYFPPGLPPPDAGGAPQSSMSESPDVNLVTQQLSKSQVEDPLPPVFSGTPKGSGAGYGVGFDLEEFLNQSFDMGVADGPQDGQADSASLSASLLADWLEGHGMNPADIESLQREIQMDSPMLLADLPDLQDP
# Chain of ATP-dependent translocase ABCB1 (Homo sapiens) (P08183 whole entry, looked up): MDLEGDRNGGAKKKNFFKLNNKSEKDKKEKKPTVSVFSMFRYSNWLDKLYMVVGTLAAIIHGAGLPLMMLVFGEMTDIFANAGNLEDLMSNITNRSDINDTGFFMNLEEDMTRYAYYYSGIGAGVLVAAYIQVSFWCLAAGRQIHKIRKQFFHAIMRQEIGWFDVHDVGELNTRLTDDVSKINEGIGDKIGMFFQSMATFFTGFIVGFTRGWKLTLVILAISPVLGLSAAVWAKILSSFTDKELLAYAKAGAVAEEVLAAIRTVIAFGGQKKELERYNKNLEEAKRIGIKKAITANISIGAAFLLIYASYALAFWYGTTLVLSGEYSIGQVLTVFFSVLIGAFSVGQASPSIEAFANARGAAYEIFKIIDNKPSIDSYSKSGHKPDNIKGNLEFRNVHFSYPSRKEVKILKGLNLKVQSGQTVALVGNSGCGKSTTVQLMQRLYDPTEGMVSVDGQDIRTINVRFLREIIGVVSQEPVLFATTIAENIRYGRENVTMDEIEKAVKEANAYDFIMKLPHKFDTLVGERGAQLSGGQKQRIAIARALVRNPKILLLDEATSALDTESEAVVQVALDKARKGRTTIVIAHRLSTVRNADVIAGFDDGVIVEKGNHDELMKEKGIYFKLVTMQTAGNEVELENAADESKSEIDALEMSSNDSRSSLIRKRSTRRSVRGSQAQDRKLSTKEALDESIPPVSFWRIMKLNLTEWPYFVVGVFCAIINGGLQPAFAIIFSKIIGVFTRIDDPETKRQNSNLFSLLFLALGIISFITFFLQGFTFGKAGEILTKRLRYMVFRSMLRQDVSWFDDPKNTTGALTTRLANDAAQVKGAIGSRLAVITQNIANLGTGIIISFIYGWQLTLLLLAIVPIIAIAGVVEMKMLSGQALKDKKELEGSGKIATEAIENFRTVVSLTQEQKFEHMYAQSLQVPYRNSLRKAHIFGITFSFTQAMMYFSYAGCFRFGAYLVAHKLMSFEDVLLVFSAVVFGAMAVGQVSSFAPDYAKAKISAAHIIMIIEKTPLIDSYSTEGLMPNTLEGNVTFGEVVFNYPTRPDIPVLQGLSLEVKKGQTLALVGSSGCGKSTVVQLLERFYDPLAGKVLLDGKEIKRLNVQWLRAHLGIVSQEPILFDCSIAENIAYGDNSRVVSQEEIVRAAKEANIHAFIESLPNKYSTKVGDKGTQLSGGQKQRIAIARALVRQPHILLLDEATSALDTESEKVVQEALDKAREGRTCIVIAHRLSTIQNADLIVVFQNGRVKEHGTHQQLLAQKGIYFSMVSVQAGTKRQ
smiles,measurement,setting,value
CNc1ccc(C(=O)CC(O)CCC(C)C2OC(=O)CC(O)CC(=O)CC(O)CC(O)CC(O)CC(O)CC3(O)CC(O)C(C(=O)OC)C(CC(O[C@@H]4O[C@H](C)[C@@H](O)[C@H](N)[C@@H]4O)/C=C/C=C/C=C/C=C/C=C/C=C/C=C/C2C)O3)cc1 (stereo not given in full),parasite load remaining,[1],132% (inactive) and 33.6% (inactive)
same,viability,[1],90% and 101%
same,inhibition,[2],2.08% (inactive)
same,red/green cell ratio (normalised),[3]; actives lie on both sides,1.39 (inactive)
same,normalised cell number,[3]; measured here: epithelial PC-3E GFP cell survival,0.82
same,normalised cell number,[3]; measured here: mesenchymal TEM4-18 mCherry cell survival,1.14
same,fold change,[4]; stronger effect = lower value,0.878 (inactive)
same,fold change,[4]; [30],3.37
same,cell count,[4]; [31],11000
same,cell count,[4]; [32],12500
same,remaining NAD,[5],10 nM (inactive)
COc1nc(NC(C)C)nc(NC(C)C)n1,inhibition,[2],-20.6% (inactive)
same,activity remaining,[6],117% (inactive)
COc1cc([C@@H]2c3cc4c(cc3[C@H](OC(C)=O)[C@H]3COC(=O)[C@H]23)OCO4)cc(OC)c1OC,inhibition,[2],-6.91% (inactive)
same,activity remaining,[6],112% (inactive)
same,luciferase signal,[7],244 AU (active)
C[C@]12CC[C@H](O)C[C@@H]1CC[C@@H]1[C@@H]2CC[C@]2(C)C(=O)CC[C@@H]12,fluorescence slope change,[8],99.1% (active)
same,survival,[9],10.7 (inactive)
same,parasite load remaining,[1],91.7% (inactive) and 87.8% (inactive)
same,viability,[1],100% and 84.1%
same,inhibition,[2],18.5% (inactive)
same,fold change,[4]; stronger effect = lower value,0.944 (inactive)
same,fold change,[4]; [30],1.47
same,cell count,[4]; [31],7960
same,cell count,[4]; [32],8440
same,z-score,[10]; [33],0.265 (inactive)
same,z-score,[10]; [34],0.304
same,luciferase signal,[7],20 AU (inactive)
Oc1ccc2c3c1O[C@H]1[C@@H](O)CC[C@@]4(O)[C@@H](C2)N(CC2CCC2)CC[C@]314,fluorescence slope change,[8],211% (active)
same,survival,[9],24.5 (inactive)
same,parasite load remaining,[1],32.6% (inactive) and 106% (inactive) and 79.1% (inactive)
same,viability,[1],52.8% and 85.6% and 172%
same,inhibition,[2],-20.2% (inactive)
same,remaining activity,[11],118% (inactive)
same,fold change,[4]; stronger effect = lower value,0.924 (inactive) and 0.934 (inactive)
same,fold change,[4]; [30],1.19 and 1.05
same,cell count,[4]; [31],9080 and 10200
same,cell count,[4]; [32],9820 and 11000
same,z-score,[10]; [33],0.883 (inactive) and 0.331 (inactive)
same,z-score,[10]; [34],0.202 and -0.251
same,remaining NAD,[5],10 nM (inactive)
same,luciferase signal,[7],52 AU (inactive)
same,z-score,[12],0.78 (inactive)
COc1ccc2c(c1)[C@]13CCCC[C@@H]1[C@H](C2)N(C)CC3,inhibition,[2],2.05% (inactive)
same,fold change,[4]; stronger effect = lower value,0.873 (inactive) and 0.843 (inactive) and 0.893 (inactive)
same,fold change,[4]; [30],2.02 and 0.727 and 1.27
same,cell count,[4]; [31],9020 and 10500 and 9760
same,cell count,[4]; [32],10300 and 12400 and 10900
same,z-score,[10]; [33],0.326 (inactive) and 0.234 (inactive)
same,z-score,[10]; [34],0.302 and -0.256
same,remaining NAD,[5],10 nM (inactive)
same,luciferase signal,[7],28 AU (inactive)
same,z-score,[12],-0.13 (inactive)
CC(C)=CCOc1c2occc2cc2ccc(=O)oc12,parasite load remaining,[1],18.8% (inactive)
same,viability,[1],92.7%
same,inhibition,[13],-2% (inactive)
same,fluorescence ratio (interference),[14],1 (inactive)
same,inhibition,[2],4.77% (inactive)
same,activity remaining,[6],108% (inactive)
same,fold change,[4]; stronger effect = lower value,1.08 (inactive)
same,fold change,[4]; [30],1.1
same,cell count,[4]; [31],8640
same,cell count,[4]; [32],8010
same,outcome,[15],inactive
same,z-score,[12],0.56 (inactive)
C[C@]12CC[C@H]3[C@@H](CCC4=CC(=O)CC[C@@]43C)[C@@H]1CC[C@@H]2O,parasite load remaining,[1],61.8% (inactive)
same,viability,[1],72.2%
same,fluorescence ratio,[16],0.93 (inactive)
same,inhibition,[17],1.53% (inactive)
same,inhibition,[18],0.39% (inactive)
same,fluorescence ratio,[19],0.96 (inactive)
same,inhibition,[2],16.5% (inactive)
same,outcome,[20],inactive
same,outcome,[21],inactive
same,outcome,[22],inactive
same,outcome,[23],inactive
same,remaining NAD,[5],10 nM (inactive)
same,luciferase signal,[7],68 AU (inactive)
N#Cc1c(Cl)cccc1Cl,inhibition,[2],-5.35% (inactive)
same,activity remaining,[6],93.8% (inactive)
same,luciferase signal,[7],52 AU (inactive)
CC(C)Nc1nc(Cl)nc(NC(C)C)n1,inhibition,[2],-12% (inactive)
same,activity remaining,[6],111% (inactive)
same,luciferase signal,[7],52 AU (inactive)
C[C@@H]1C(=O)O[C@H]2[C@H]1CC[C@@]1(C)C=CC(=O)[C@@]3(C)O[C@@]213,inhibition,[2],-5.96% (inactive)
same,activity remaining,[6],112% (inactive)
same,luciferase signal,[7],108 AU (inactive)
C[C@]12CCC(=O)C(O)=C1CC[C@@H]1[C@@H]2CC[C@]2(C)C(=O)CC[C@@H]12,parasite load remaining,[1],20.3% (inactive)
same,viability,[1],80.5%
same,inhibition,[2],-18.3% (inactive)
same,outcome,[24],inactive
same,outcome,[20],inactive
same,outcome,[21],inactive
same,outcome,[22],inactive
same,outcome,[25],inactive
same,outcome,[26],inactive
same,outcome,[27],inactive
same,outcome,[28],inactive
same,fold change,[4]; stronger effect = lower value,0.801 (inactive)
same,fold change,[4]; [30],1.62
same,cell count,[4]; [31],8120
same,cell count,[4]; [32],10100
same,SSMD,[29],1.39
same,cell count,[29],6710
same,plate-normalised HSF1 focus index,[29],1.07 (inactive)
same,z-score,[10]; [33],1.07 (inactive) and 0.415 (inactive)
same,z-score,[10]; [34],-0.144 and -0.532
same,remaining NAD,[5],10 nM (inactive)
same,luciferase signal,[7],48 AU (inactive)
same,z-score,[12],0.27 (inactive)

# From PubChem BioAssay
